Measurements from PubChem BioAssay AID504339 (National Center for Advancing Translational Sciences (NCATS), 2011).
About 17,000 (4.4%) of roughly 390,000 compounds were called active. About 8% were inconclusive and are not listed. This is one part of a sample in which actives are shown more often than they occur. Calls follow the shape of the dose curve; as a rule, active = well fitted inhibition curve with a large enough effect; inconclusive = small, poorly fitted or top-dose-only effect; inactive = no such curve, though single readings can be large or run the other way.

These compounds were tested against Lysine-specific demethylase 4A (Homo sapiens) (UniProt O75164) (assay: qHTS Assay for Inhibitors of JMJD2A-Tudor Domain). Conditions: AlphaScreen JMJD2A-Tudor / H3K4me3 peptide binding; series mostly up to 114 µM; activity change, negative = inhibition: at the top concentration.
Sequence of Lysine-specific demethylase 4A (Homo sapiens) (O75164 whole entry, looked up, the tested form may be a part): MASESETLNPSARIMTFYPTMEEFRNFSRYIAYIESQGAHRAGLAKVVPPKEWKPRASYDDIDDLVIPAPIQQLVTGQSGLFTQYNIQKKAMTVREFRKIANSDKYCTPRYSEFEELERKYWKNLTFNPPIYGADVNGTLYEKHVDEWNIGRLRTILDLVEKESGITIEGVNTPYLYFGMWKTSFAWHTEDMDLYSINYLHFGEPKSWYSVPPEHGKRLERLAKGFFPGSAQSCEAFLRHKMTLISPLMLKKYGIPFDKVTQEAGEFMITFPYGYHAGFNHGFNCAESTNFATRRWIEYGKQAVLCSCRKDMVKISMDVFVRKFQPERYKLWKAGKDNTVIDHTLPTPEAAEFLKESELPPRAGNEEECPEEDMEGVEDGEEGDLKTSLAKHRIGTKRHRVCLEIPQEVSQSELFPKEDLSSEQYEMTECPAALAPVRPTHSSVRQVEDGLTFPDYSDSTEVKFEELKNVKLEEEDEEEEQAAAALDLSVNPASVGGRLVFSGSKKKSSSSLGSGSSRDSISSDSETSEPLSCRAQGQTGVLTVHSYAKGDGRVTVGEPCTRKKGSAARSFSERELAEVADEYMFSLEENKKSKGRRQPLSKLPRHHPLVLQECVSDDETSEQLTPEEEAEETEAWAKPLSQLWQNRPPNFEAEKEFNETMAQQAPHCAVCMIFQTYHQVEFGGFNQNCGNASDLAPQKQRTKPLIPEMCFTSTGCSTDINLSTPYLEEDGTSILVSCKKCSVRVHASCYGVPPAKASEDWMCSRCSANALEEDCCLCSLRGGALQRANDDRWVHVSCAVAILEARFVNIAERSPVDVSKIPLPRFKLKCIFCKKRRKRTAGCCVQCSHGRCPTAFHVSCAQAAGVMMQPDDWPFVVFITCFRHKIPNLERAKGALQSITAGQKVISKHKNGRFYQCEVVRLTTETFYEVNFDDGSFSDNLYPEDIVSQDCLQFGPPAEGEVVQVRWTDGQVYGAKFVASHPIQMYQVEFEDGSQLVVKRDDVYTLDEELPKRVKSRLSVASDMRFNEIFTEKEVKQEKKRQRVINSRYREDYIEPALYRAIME
% is scaled to controls: 0 for no effect and ±100 for the full control effect; potency is read from the fitted curve at half-maximal effect.
Also: nearly all actives have a fitted effect of over 50% in size.

Activity change, negative = inhibition, inactive:
O=C1CC(c2ccc(F)cc2F)c2cc3c(cc2N1)OCO3 (stereo not given) -15.8%, CC1CCC2(CC1)N=C(c1ccccc1)C(=O)N2CC(=O)Nc1ccc(F)c(Cl)c1 (stereo not given) -12.8%, Cn1c(=O)c2c(nc(SCC(=O)Nc3ccc(F)cc3)n2Cc2ccccc2)n(C)c1=O 2.06%, CCOC(=O)c1ccc(NC(=O)CC2C(=O)N(c3cccc(OC)c3)C(=O)N2C2CCCCC2)cc1 (stereo not given) -16.6%, CCC(C)(C)NC(=O)C(c1ccc(OC)cc1)N(C(=O)CCC(=O)Nc1cc(C)on1)c1ccc(OC)cc1OC (stereo not given) -17.6%, COc1ccc(N2C(=O)CS(=O)(=O)C23C(=O)N(Cc2ccc(C)cc2)c2ccccc23)cc1Cl (stereo not given) -16.8%, CCCCOc1ccc(NC(=O)c2cc3c(n(-c4ccc(Cl)cc4)c2=O)CCCC3=O)cc1 -21.3%, CC(C)(C)OC(=O)N1CCC(NC(=O)c2[nH]cnc2C(=O)N[C@@H](Cc2ccccc2)C(=O)OCc2ccccc2)CC1 -31.4%, COc1ccccc1-n1cnc2cc(NS(=O)(=O)c3ccccc3)ccc21 -24.5%, CC(C)(C)c1ccc(CN2C(=O)c3ccccc3S2(=O)=O)cc1 39.4%, O=C(CCCCn1c(=O)c2ccccc2n(CC(=O)Nc2cccc(C(F)(F)F)c2)c1=O)NCc1ccc2c(c1)OCO2 -16.7%, O=C(CN1C(=O)COc2ccc(S(=O)(=O)N3CCOCC3)cc21)N1CCN(c2cccc(Cl)c2)CC1 -21.2%, Cc1nn(C)cc1C(=O)NNC(=S)Nc1ccc(Cl)cc1 -20.5%, Cc1ccc(NC(=O)c2cc3cc(C)ccc3n2C)cc1 -7.95%, CCN(C(=O)COC(=O)c1sccc1C)c1c(N)n(Cc2ccccc2)c(=O)[nH]c1=O -9.29%, CC(=O)c1c(C)n(-c2ccc(C)cc2)c2ccc(O)cc12 -2.04%, COc1ccc(N2CCN(C(=O)CNC(=O)c3ccc(Br)o3)CC2)cc1 -12.5%, COc1ccccc1-n1ccnc1SCC(=O)NC(C)(C)C -6.01%, COc1ccc(CCNC(=O)CCCCn2c(=O)c3ccccc3n(Cc3ccccc3)c2=O)cc1OC -5.46%, Cc1ccc(C)c(OCC(=O)Nc2sc3c(c2C#N)CCCC3)c1C -3.46%, CC(=O)N1CCCc2cc(S(=O)(=O)N3CCC(C(=O)NCc4ccc(F)cc4)CC3)ccc21 -10%, Cc1ccc2c(c1)N(C(=O)Nc1ccc(Br)cc1F)CCO2 -14.1%, COc1ccc(CCC(=O)NCc2ccc3c(c2)CCN3C(=O)c2ccc(F)cc2)cc1 -3.33%, CCc1ccc(NC(=O)c2cc(S(=O)(=O)NC3CCCCCC3)ccc2F)cc1 -16.5%, COc1ccc(C(=O)Nc2ccc(-n3nncc3-c3ccccc3)cc2)cc1OC -34.3%, Cc1ccc(S(=O)(=O)N2CCN(S(=O)(=O)N3CCOCC3)CC2)cc1 -9.43%, Cc1oc2ncnc(N3CCCCC3)c2c1C(=O)N1CCN(c2cccc(Cl)c2)CC1 -35.6%, Cc1cc(F)ccc1S(=O)(=O)N1CCCOC1CNC(=O)C(=O)NCCC1=CCCCC1 (stereo not given) -9.67%, CCOc1cc(-c2nnc(SCC(=O)NC3CCCC3)nc2-c2ccc(OC)c(OCC)c2)ccc1OC -17.3%, COc1ccc(CNC(=O)CN(Cc2ccc(Cl)cc2)S(C)(=O)=O)cc1 -6.03% [at 57.1 µM], CC(C)C[C@H](NC(=O)N1CC(=O)Nc2ccccc21)C(=O)N[C@H](Cc1ccccc1)C(=O)O -19%, CN(C)c1ccc(C(CNS(=O)(=O)c2cc(F)ccc2F)N2CCOCC2)cc1 (stereo not given) -27.5%, CCCC(=O)N1c2ccc(-c3csc(N)n3)cc2CC1C (stereo not given) -22.4%, CCOc1ccc(C2c3[nH]c4ccccc4c3CCN2Cc2cn(CC)nc2C)cc1 (stereo not given) -29.1%, COc1ccc(CCn2c3c(c(=O)[nH]c2=S)CN(C(C)C)CN3)cc1OC -21.8%, O=C(Cc1ccccc1)N/N=C/c1ccc(Cl)cc1Cl -6.47%, O=C(CSc1oc(-c2ccco2)nc1S(=O)(=O)c1ccc(Cl)cc1)c1ccccc1 -29%, O=C(CSc1nnnn1C1CCCC1)N1CCCCC1 2.05%, CCOc1ccccc1C(=O)NC1(C(F)(F)F)C(=O)Nc2c1c(=O)[nH]c(=O)n2-c1ccc(F)cc1 (stereo not given) 2.41%, CCOc1ccccc1NC(=O)Cn1c2ncccc2c(=O)n1-c1ccc(C)c(C)c1 -11.4%, O=C(NC1CC(=O)N(c2ccc(F)cc2)C1)c1cccs1 (stereo not given) 1.62%, Cc1ccc(OCCn2c(CNc3ccccc3C)nc3ccccc32)cc1 -10.9%, Cc1cc(-c2ccc(C)c(S(=O)(=O)N3c4ccccc4CC3C)c2)on1 (stereo not given) 11.7%, CCOc1ccc(C2C(=O)N(C3CCCCC3)CC(=O)N2CCC2=CCCCC2)cc1OC (stereo not given) -12.8%, O=C(Nc1ccccc1)N1CCC(C(=O)N2CCN(Cc3ccccc3)CC2)CC1 -11.3%, N#Cc1c(C(F)(F)F)cc(-c2ccc(Cl)cc2)nc1SCC(=O)O -19.7%, O=S(=O)(c1ccccc1)c1nc(-c2ccccc2)oc1NCCCN1CCOCC1 -22.2%, CCCS(=O)(=O)Nc1cccc(-c2cn3ccsc3n2)c1 -14.9%, CC1CCc2noc(NC(=O)c3ccc([N+](=O)[O-])cc3)c2C1 (stereo not given) -24.3%, COc1ccc(/C=N/NC(=O)C2CC2)c(OC)c1OC -1.92%, CCOCCCNC(=O)c1c(NC(=O)Cc2coc3c(C)c(C)ccc23)sc2c1CCC2 -26.7%, COc1ccc(C2/C(=C(/O)c3ccc(OC(C)C)cc3)C(=O)C(=O)N2CCCN2CCOCC2)cc1 (stereo not given) -6.85%, CC(C)c1ccc2oc(-c3cc(NC(=O)c4cccs4)ccc3Cl)nc2c1 -2.99%, Cc1ccc(C)c(N2CCN(c3ccc4cc(S(=O)(=O)N5CCC(C)CC5)ccc4n3)CC2)c1 15.9%, CCOC(=O)C1CCN(C(=O)Nc2ccc(Cl)cc2)CC1 -12.3%, CCC1CCCCN1C(=S)Nc1ccc(SC(F)F)cc1 (stereo not given) -6.16%, CCOCCCNC(=O)c1c(NC(=O)c2nc(SC)ncc2Cl)sc2c1CCCC2 -9.72%, O=C(NNC(=O)c1cccnc1)Nc1ccccc1 -1.69%, CCOC(=O)C1CCN(C(=O)/C=C/c2cc(OC)c(OC)c(OC)c2)CC1 3.19% [at 57.1 µM], COc1ccc(OCc2ccc(-c3nc(C#N)c(N4CCN(c5ccccc5)CC4)o3)o2)cc1 -25.8%, CCN(CC)CCn1c2c(c(SCC(=O)Nc3nc4ccccc4s3)nc1=O)CCCC2 -13.8%, O=S(=O)(c1ccc2c(c1)OCCO2)N1CCN(S(=O)(=O)c2cc(F)ccc2F)CC1 -16.4%, Cc1cccc(N2CCN(C(=O)CCSCc3ccccc3F)CC2)c1C 5.2%, COc1ccc(NC(=O)c2ccc3nc(C(C)C)oc3c2)cc1OC -1.92%, O=C(CN1CCN(c2ccc(F)cc2)CC1)Nc1cccc(C(F)(F)F)c1 -25.8%, O=C(Cn1ncc2c3ccccc3n(Cc3ccccc3)c2c1=O)NC1CCCCCC1 -9.73%, Cc1c(NC(=O)CN(C)CC(=O)Nc2ccc(F)c(F)c2F)c(=O)n(-c2ccccc2)n1C 5.56%, CC(=O)NC(Cc1ccccc1)C(=O)NC1CCN(c2ncccc2[N+](=O)[O-])CC1 (stereo not given) -12.3%, COC(=O)Cc1cc(=O)oc2c(C)c(O)ccc12 -6.41%, COc1ccc(C2C3=C(CCCC3=O)N(CC(=O)O)C3=C2C(=O)CCC3)cc1 -20.6%, Cc1nc2ccn(Cc3cccs3)c(=O)c2cc1C(=O)NCc1ccc(Cl)cc1 -15.3%, Cc1cc(NC(=O)C2CCC(CNS(=O)(=O)c3ccc(Br)s3)CC2)ccc1Br (stereo not given) -1.03%, COc1ccc(C(=O)CSc2c(C(C)C)cnc3c2c(=O)n(C)c(=O)n3C)cc1 -18.2%, Cc1ccc2nc(-c3ccc(O)cc3)c(Nc3ccc4c(c3)OCO4)n2c1 -18%, CCN1C(=O)c2ccccc2S(=O)c2ccc(C(=O)NCc3ccc(F)cc3)cc21 (stereo not given) 1.68%, CN(Cc1ccccc1)c1ccc(-c2nc(-c3ccccc3)no2)cc1[N+](=O)[O-] -8.94%, CCOC(=O)c1ccc(NC(=O)Cn2c(=O)n(-c3ccc(C)cc3)c(=O)c3c2cnn3C)cc1 -6.14%, Cc1ccc(Cl)cc1N1CCN(C(=O)C2CCC(CNS(=O)(=O)c3cccs3)CC2)CC1 (stereo not given) -20.2%, O=C(CC1N=C2c3ccccc3N=C(SCc3ccc(F)cc3)N2C1=O)NCc1cccs1 (stereo not given) -21%, O=C(Nc1cccc(-c2nnc(-c3ccccc3)o2)c1)C1CCCO1 (stereo not given) -10.7%, CC(c1ccco1)N(C(=O)Nc1ccccc1)C1CCCCC1 (stereo not given) -15.1%

Potency, active:
C/C(=N\N(C)C)c1ccc(OCCOc2ccc([N+](=O)[O-])cc2)cc1 44.7 µM, Cc1cc(NC(=O)Nc2ccccc2[N+](=O)[O-])no1 22.4 µM, CC(C)c1ccc(C2CC(=O)N3CN(C4CCCCC4)CSC3=C2C#N)cc1 (stereo not given) 25.1 µM, CC(NS(=O)(=O)c1ccccc1)c1n[nH]c(=S)n1-c1ccccc1 (stereo not given) 25.1 µM, COc1cccc(CNCc2ccc3c(c2)OCO3)c1 1.78 µM, CNS(=O)(=O)c1ccc(NC(=O)C2CC(=O)N(c3ccc(Cl)cc3)C2)cc1 (stereo not given) 56.2 µM, CCCCOc1ccc(CN2C(=O)C(=O)c3cc(Br)cc(C)c32)cc1OC 14.1 µM, Cc1c(CN2CCC(CO)(CCOc3ccccc3)CC2)[nH]c2ccc(Cl)cc12 50.1 µM, O=c1[nH]n(-c2ccc([N+](=O)[O-])cc2)c(=O)c2ccccc12 39.8 µM, Oc1cccc(/C=N/Nc2ccc(Cl)nn2)c1O 63.1 µM, O=C(Cn1nc(CNc2ccc(Cl)cc2)[n+]2c1CCCCC2)c1ccc(Cl)cc1 44.7 µM, O=C(N/N=C/c1ccc(Cl)cc1)c1nc2ccc([N+](=O)[O-])cc2c(=O)[nH]1 28.2 µM, C/C=C/c1ccc(OCCCCN2CCC(C)CC2)c(OC)c1 3.16 µM, COc1cccc(/C=N/Nc2ccc(S(=O)(=O)Nc3ccccc3C(=O)O)cc2[N+](=O)[O-])c1O 44.7 µM, S=c1[nH]nc(-c2ccccc2)n1/N=C/c1c[nH]c2ccccc12 89.1 µM, Cc1ccc(CSCC2Nc3ccc(C(=O)N4CCN(c5ccc(F)cc5)CC4)cc3NC2=O)cc1 (stereo not given) 22.4 µM, Cc1ccccc1NC(=O)CSC(=O)c1ccccc1 89.1 µM, Cc1ccc(CN2CCN(c3ncccn3)CC2)c(C)c1 14.1 µM, O=C(CCS(=O)(=O)c1ccc(Br)cc1)NCCc1ccc(Cl)cc1 63.1 µM
